Assay results: PubChem BioAssay (EPA / NIEHS)
Calls of active or inactive are those of the source. How the source made its calls, unless noted: active means hit-call score of the fitted dose curve at least 0.9, where 1 is the maximum; inactive means score below 0.9.

Legend:
[1] = read-out: Protein phosphatase 2A (PPP2R4), PTPA (gene 5524); assay: LTEA_HepaRG_PPP2R4: Life Technologies and Expression Analysis (LTEA) Assay for Protein phosphatase 2A (PPP2R4) using HepaRG (AID 2283522); conditions: mRNA level, 48 h; actives raise or lower the signal
How it was run: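 Gene-expression endpoint in HepaRG hepatic cells: 48 h treatment across eight half-log concentrations up to 100 uM in 0.5% DMSO. PPP2R4 mRNA by qRT-PCR, normalized to three endogenous control genes.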

[2] = read-out: Phosphatase and tensin (PTEN), PTEN (gene 5728); assay: LTEA_HepaRG_PTEN: Life Technologies and Expression Analysis (LTEA) Assay for Phosphatase and tensin (PTEN) using HepaRG (AID 2283523); conditions: mRNA level, 48 h; actives raise or lower the signal
How it was run: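 Differentiated human HepaRG cells, plated 48 h then switched to serum-free induction medium, were exposed in duplicate for 48 h to eight half-log concentrations up to 100 uM in 0.5% DMSO. PTEN mRNA measured by TaqMan qRT-PCR, normalized to ACTB/GAPDH/POLR2A, bidirectional fit versus DMSO.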

[3] = read-out: solute carrier (SLC22A1), SLC22A1 (gene 6580); assay: LTEA_HepaRG_SLC22A1: Life Technologies and Expression Analysis (LTEA) Assay for solute carrier (SLC22A1) using HepaRG (AID 2283524); conditions: mRNA level, 48 h; actives raise or lower the signal
How it was run: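 Human HepaRG cells were plated 48 h, switched to serum-free induction medium, then exposed in duplicate for 48 h to 8-point half-log series from 100 uM in 0.5% DMSO. SLC22A1 mRNA measured by qRT-PCR, normalized to ACTB/GAPDH/POLR2A, fitted bidirectionally versus DMSO.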

[4] = read-out: Pyruvate Dehydrogenase Kinase 4 (PDK4), PDK4 (gene 5166); assay: LTEA_HepaRG_PDK4: Life Technologies and Expression Analysis (LTEA) Assay for Pyruvate Dehydrogenase Kinase 4 (PDK4) using HepaRG (AID 2283525); conditions: mRNA level, 48 h; actives raise or lower the signal
How it was run: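 Differentiated human HepaRG cells, pre-cultured 48 h, were exposed in duplicate for 48 h in serum-free induction medium to eight half-log concentrations up to 100 uM in 0.5% DMSO. PDK4 mRNA was quantified by qRT-PCR, normalized to ACTB, GAPDH and POLR2A, bidirectional fitting versus DMSO.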

[5] = read-out: NAD(P)H dehydrogenase [quinone] 1 (NQO1), NQO1 (gene 1728); assay: LTEA_HepaRG_NQO1: Life Technologies and Expression Analysis (LTEA) Assay for NAD(P)H dehydrogenase [quinone] 1 (NQO1) using HepaRG (AID 2283526); conditions: mRNA level, 48 h; actives raise or lower the signal
How it was run: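 Human HepaRG hepatic cells received chemicals for 48 h in serum-free induction medium with 0.5% DMSO, up to 100 uM. Expression was assessed by TaqMan qRT-PCR against housekeeping controls and fitted bidirectionally against DMSO.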

[6] = read-out: Nuclear factor erythroid 2-related factor 2 (Homo sapiens) (UniProt Q16236); assay: LTEA_HepaRG_NFE2L2: Life Technologies and Expression Analysis (LTEA) Assay for Nuclear factor erythroid 2-related factor 2 (NFE2L2) Transcription Factor using HepaRG (AID 2283527); conditions: mRNA level, 48 h; actives raise or lower the signal
How it was run: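 Differentiated human HepaRG cells in serum-free induction medium were exposed for 48 h to eight concentrations (top 100 uM, half-log dilutions, 0.5% DMSO), in duplicate. NFE2L2 mRNA was quantified by TaqMan qRT-PCR, normalized to ACTB, GAPDH and POLR2A, with bidirectional fitting versus DMSO.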

[7] = read-out: succinate dehydrogenase complex iron sulfur subunit B (SDHB), SDHB (gene 6390); assay: LTEA_HepaRG_SDHB: Life Technologies and Expression Analysis (LTEA) Assay for succinate dehydrogenase complex iron sulfur subunit B (SDHB) using HepaRG (AID 2283528); conditions: mRNA level, 48 h; actives raise or lower the signal
How it was run: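 HepaRG cells (~100,000/well, plated 48 h) exposed in duplicate for 48 h in serum-free induction medium to 8-point half-log series from 100 uM in 0.5% DMSO; mRNA by qRT-PCR normalised to ACTB, GAPDH, POLR2A; bidirectional fit versus DMSO.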

[8] = read-out: Signal transducer and activator of transcription 3 (Homo sapiens) (UniProt P40763); assay: LTEA_HepaRG_STAT3: Life Technologies and Expression Analysis (LTEA) Assay for Signal transducer and activator of transcription (STAT3) using HepaRG (AID 2283529); conditions: mRNA level, 48 h; actives raise or lower the signal
How it was run: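 Differentiated human HepaRG cells in serum-free induction medium were exposed in duplicate for 48 h to eight half-log concentrations up to 100 uM in 0.5% DMSO. STAT3 mRNA was quantified by TaqMan qRT-PCR, normalized to ACTB, GAPDH and POLR2A, and fitted bidirectionally against DMSO.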

[9] = read-out: solute carrier (SLCO1B1), SLCO1B1 (gene 10599); assay: LTEA_HepaRG_SLCO1B1: Life Technologies and Expression Analysis (LTEA) Assay for solute carrier (SLCO1B1) using HepaRG (AID 2283530); conditions: mRNA level, 48 h; actives raise or lower the signal
How it was run: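 Human HepaRG cultures treated for 48 h with an eight-concentration half-log series topping at 100 uM; SLCO1B1 measured by qRT-PCR and fitted bidirectionally relative to DMSO.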

[10] = read-out: sulfotransferase 2A1 (SULT2A1), SULT2A1 (gene 6822); assay: LTEA_HepaRG_SULT2A1: Life Technologies and Expression Analysis (LTEA) Assay for sulfotransferase 2A1 (SULT2A1) using HepaRG (AID 2283531); conditions: mRNA level, 48 h; actives raise or lower the signal
How it was run: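 Gene-expression endpoint in a human liver cell line: SULT2A1 mRNA change after 48 h chemical treatment, curves fitted in both directions relative to 0.5% DMSO vehicle. Concentrations spanned eight half-log steps from 100 uM.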

[11] = read-out: Transforming Growth Factor (TGFA), TGFA (gene 7039); assay: LTEA_HepaRG_TGFA: Life Technologies and Expression Analysis (LTEA) Assay for Transforming Growth Factor (TGFA) using HepaRG (AID 2283532); conditions: mRNA level, 48 h; actives raise or lower the signal
How it was run: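 Differentiated human HepaRG cells, plated 48 h then switched to serum-free induction medium, were exposed in duplicate for 48 h to 8-point half-log series from 100 uM in 0.5% DMSO. TGFA mRNA measured by qRT-PCR, normalized to ACTB/GAPDH/POLR2A, bidirectional fit versus DMSO.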

[12] = read-out: Transforming Growth Factor (TGFB1), TGFB1 (gene 7040); assay: LTEA_HepaRG_TGFB1: Life Technologies and Expression Analysis (LTEA) Assay for Transforming Growth Factor (TGFB1) Transporter using HepaRG (AID 2283533); conditions: mRNA level, 48 h; actives raise or lower the signal
How it was run: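 Eight-point concentration-response (max 100 uM, half-log) in HepaRG under serum-free induction conditions, 48 h. TGFB1 mRNA by qRT-PCR, housekeeping-normalized.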

[13] = read-out: TIMP1, TIMP1 (gene 7076); assay: LTEA_HepaRG_TIMP1: Life Technologies and Expression Analysis (LTEA) Assay for TIMP1 using HepaRG (AID 2283534); conditions: mRNA level, 48 h; actives raise or lower the signal
How it was run: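 TIMP1 induction or repression in HepaRG cells after 48 h chemical exposure (eight concentrations, highest 100 uM), assessed by normalized qRT-PCR with bidirectional fitting to DMSO controls.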

[14] = read-out: Tumor necrosis factor receptor 1 (TNFRSF1A), TNFRSF1A (gene 7132); assay: LTEA_HepaRG_TNFRSF1A: Life Technologies and Expression Analysis (LTEA) Assay for Tumor necrosis factor receptor 1 (TNFRSF1A) using HepaRG (AID 2283535); conditions: mRNA level, 48 h; actives raise or lower the signal
How it was run: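 Assay uses 48 h chemical treatment of differentiated HepaRG monolayers, tested in duplicate at eight concentrations from 100 uM downward in 0.5% DMSO. mRNA is normalized to ACTB, GAPDH and POLR2A, with induction or suppression fitted relative to vehicle.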

[15] = read-out: Thyroid Hormone Responsive (THRSP), THRSP (gene 7069); assay: LTEA_HepaRG_THRSP: Life Technologies and Expression Analysis (LTEA) Assay for Thyroid Hormone Responsive (THRSP) using HepaRG (AID 2283536); conditions: mRNA level, 48 h; actives raise or lower the signal
How it was run: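 Differentiated human HepaRG cells were exposed in duplicate for 48 h in serum-free induction medium to eight concentrations (top 100 uM, half-log steps, 0.5% DMSO). Expression was quantified by TaqMan qRT-PCR, normalized to ACTB, GAPDH and POLR2A, with bidirectional fitting against DMSO.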

[16] = read-out: UDP glucuronosyltransferase (UGT1A1), UGT1A1 (gene 54658); assay: LTEA_HepaRG_UGT1A1: Life Technologies and Expression Analysis (LTEA) Assay for UDP glucuronosyltransferase (UGT1A1) using HepaRG (AID 2283538); conditions: mRNA level, 48 h; actives raise or lower the signal
How it was run: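 Human liver HepaRG cultures receive test chemical for 48 h, up to 100 uM in 0.5% DMSO, with phenobarbital induction controls. UGT1A1 mRNA is measured by qRT-PCR and normalized to ACTB, GAPDH and POLR2A.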

[17] = read-out: UDP glucuronosyltransferase (UGT1A6), UGT1A6 (gene 54578); assay: LTEA_HepaRG_UGT1A6: Life Technologies and Expression Analysis (LTEA) Assay for UDP glucuronosyltransferase (UGT1A6) using HepaRG (AID 2283539); conditions: mRNA level, 48 h; actives raise or lower the signal
How it was run: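 Measures mRNA change in HepaRG hepatic cells exposed 48 h to chemicals (eight-point, maximum 100 uM, 0.5% DMSO vehicle) in serum-free induction medium. Expression normalized to endogenous controls; DMSO served as negative control and baseline.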

[18] = read-out: X-box binding protein 1 (XBP1), XBP1 (gene 7494); assay: LTEA_HepaRG_XBP1: Life Technologies and Expression Analysis (LTEA) Assay for X-box binding protein 1 (XBP1) using HepaRG (AID 2283540); conditions: mRNA level, 48 h; actives raise or lower the signal
How it was run: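 Eight concentrations (half-log, highest 100 uM, 0.5% DMSO) tested in duplicate on HepaRG cells over 48 h in serum-free induction medium; qRT-PCR of XBP1 normalised to ACTB, GAPDH, POLR2A.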

[19] = LTEA_HepaRG_LDH_cytotoxicity: Cytotoxicity Assessment in the Life Technologies and Expression Analysis (LTEA) Assay (AID 2283563; active means hit-call score of the fitted dose curve at least 0.9, where 1 is the maximum;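 further: LDH activity released into spent culture medium as a marker of cell death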)
How it was run: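 Spent-medium LDH after 48 h chemical exposure of HepaRG cells in serum-free induction medium; eight concentrations, half-log dilutions from 100 uM, duplicate wells, fitted upward relative to 0.5% DMSO.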

Measured: AC50

Nuclear factor erythroid 2-related factor 2 (Homo sapiens), sequence (Q16236 whole entry, looked up): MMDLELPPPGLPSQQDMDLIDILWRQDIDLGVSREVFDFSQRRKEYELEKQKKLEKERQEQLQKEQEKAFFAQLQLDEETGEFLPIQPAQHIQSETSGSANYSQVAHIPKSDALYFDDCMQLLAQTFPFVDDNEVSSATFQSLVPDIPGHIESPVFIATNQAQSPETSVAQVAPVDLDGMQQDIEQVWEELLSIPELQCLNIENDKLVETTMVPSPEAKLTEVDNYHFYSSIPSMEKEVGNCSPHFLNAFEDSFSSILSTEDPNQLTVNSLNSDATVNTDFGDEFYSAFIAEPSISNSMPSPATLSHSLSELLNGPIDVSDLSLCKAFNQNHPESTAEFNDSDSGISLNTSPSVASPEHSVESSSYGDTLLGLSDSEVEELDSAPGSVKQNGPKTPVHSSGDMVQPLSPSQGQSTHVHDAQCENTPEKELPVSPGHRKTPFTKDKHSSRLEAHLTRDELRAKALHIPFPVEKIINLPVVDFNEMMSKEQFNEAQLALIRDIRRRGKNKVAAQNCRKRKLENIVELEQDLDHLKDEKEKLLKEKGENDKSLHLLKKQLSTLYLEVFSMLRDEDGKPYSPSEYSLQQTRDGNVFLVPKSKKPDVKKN
Signal transducer and activator of transcription 3 (Homo sapiens), sequence (P40763 whole entry, looked up): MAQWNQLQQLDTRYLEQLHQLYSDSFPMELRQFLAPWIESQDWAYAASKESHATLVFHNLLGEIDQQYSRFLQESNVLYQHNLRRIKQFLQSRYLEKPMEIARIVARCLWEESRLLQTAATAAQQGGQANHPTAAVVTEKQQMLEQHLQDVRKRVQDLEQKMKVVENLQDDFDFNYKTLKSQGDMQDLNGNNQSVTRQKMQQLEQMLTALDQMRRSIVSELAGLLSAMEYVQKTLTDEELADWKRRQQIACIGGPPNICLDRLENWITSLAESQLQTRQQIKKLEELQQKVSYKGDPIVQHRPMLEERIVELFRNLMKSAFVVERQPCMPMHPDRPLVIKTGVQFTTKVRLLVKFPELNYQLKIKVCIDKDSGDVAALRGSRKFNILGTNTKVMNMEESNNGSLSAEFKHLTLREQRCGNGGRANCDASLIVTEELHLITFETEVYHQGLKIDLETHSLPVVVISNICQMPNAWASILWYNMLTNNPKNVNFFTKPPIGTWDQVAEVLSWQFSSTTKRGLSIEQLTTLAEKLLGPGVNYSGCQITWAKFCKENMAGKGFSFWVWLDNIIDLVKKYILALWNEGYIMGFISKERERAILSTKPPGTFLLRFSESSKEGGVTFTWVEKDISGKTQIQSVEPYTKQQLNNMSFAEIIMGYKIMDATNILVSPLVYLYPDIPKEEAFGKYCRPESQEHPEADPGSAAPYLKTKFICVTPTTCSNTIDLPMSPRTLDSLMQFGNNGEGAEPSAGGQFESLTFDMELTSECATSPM

CC(C)(C)c1ccc(CSc2cnn(C(C)(C)C)c(=O)c2Cl)cc1
active: [1] 1.84 µM | [3] 2.71 µM | [4] 9.92 µM | [6] 26.7 µM | [7] 1.54 µM | [9] 2.34 µM | [10] 22.7 µM | [11] 2.96 µM | [13] 26.9 µM | [15] 9.85 µM | [17] 18.8 µM | [18] 2.71 µM | [19] 3.02 µM
inactive: [2] | [5] | [8] | [12] | [14] | [16]
